# H9c2 protect: protects H9c2 cardiomyocytes from peroxide injury. AID 588492. H2O2 injury protection, ATPLite, 2 h. protection from H2O2 cell death, % at 20 µM. hit rate 0.63% among 360,000;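 active means compounds giving at least 50% protection of heart cells from peroxide-induced death in the single-dose screen, raw or plate-pattern-corrected value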
# PLCg1 inh: inhibitors of human phospholipase C gamma1 | hit rate 0.84% among 370,000 | purified PLC-gamma1, fluorogenic substrate, fluorescence | P19174 | inhibition, % at 12.2 µM | AID 720700
# PLCb3 inh: inhibitors of human phospholipase C beta3 | Q01970 | Purified PLC-beta3, fluorogenic substrate, fluorescence | inhibition, % at 12.2 µM | hit rate 0.18% among 370,000; in the data active means inhibition above about 11%
# FAS-TE inh: blocks the thioesterase domain of human fatty acid synthase. P49327. recombinant FAS-TE, OMFH fluorogenic substrate, fluorescence endpoint. inhibition, % at 15 µM. hit rate 0.67% among 360,000. AID 602261;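 active means compounds whose normalised, plate-corrected inhibition of enzyme fluorescence in the single-dose primary screen is 50% or more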
# Target sequence (P49327 whole entry, looked up, the tested form may be a part): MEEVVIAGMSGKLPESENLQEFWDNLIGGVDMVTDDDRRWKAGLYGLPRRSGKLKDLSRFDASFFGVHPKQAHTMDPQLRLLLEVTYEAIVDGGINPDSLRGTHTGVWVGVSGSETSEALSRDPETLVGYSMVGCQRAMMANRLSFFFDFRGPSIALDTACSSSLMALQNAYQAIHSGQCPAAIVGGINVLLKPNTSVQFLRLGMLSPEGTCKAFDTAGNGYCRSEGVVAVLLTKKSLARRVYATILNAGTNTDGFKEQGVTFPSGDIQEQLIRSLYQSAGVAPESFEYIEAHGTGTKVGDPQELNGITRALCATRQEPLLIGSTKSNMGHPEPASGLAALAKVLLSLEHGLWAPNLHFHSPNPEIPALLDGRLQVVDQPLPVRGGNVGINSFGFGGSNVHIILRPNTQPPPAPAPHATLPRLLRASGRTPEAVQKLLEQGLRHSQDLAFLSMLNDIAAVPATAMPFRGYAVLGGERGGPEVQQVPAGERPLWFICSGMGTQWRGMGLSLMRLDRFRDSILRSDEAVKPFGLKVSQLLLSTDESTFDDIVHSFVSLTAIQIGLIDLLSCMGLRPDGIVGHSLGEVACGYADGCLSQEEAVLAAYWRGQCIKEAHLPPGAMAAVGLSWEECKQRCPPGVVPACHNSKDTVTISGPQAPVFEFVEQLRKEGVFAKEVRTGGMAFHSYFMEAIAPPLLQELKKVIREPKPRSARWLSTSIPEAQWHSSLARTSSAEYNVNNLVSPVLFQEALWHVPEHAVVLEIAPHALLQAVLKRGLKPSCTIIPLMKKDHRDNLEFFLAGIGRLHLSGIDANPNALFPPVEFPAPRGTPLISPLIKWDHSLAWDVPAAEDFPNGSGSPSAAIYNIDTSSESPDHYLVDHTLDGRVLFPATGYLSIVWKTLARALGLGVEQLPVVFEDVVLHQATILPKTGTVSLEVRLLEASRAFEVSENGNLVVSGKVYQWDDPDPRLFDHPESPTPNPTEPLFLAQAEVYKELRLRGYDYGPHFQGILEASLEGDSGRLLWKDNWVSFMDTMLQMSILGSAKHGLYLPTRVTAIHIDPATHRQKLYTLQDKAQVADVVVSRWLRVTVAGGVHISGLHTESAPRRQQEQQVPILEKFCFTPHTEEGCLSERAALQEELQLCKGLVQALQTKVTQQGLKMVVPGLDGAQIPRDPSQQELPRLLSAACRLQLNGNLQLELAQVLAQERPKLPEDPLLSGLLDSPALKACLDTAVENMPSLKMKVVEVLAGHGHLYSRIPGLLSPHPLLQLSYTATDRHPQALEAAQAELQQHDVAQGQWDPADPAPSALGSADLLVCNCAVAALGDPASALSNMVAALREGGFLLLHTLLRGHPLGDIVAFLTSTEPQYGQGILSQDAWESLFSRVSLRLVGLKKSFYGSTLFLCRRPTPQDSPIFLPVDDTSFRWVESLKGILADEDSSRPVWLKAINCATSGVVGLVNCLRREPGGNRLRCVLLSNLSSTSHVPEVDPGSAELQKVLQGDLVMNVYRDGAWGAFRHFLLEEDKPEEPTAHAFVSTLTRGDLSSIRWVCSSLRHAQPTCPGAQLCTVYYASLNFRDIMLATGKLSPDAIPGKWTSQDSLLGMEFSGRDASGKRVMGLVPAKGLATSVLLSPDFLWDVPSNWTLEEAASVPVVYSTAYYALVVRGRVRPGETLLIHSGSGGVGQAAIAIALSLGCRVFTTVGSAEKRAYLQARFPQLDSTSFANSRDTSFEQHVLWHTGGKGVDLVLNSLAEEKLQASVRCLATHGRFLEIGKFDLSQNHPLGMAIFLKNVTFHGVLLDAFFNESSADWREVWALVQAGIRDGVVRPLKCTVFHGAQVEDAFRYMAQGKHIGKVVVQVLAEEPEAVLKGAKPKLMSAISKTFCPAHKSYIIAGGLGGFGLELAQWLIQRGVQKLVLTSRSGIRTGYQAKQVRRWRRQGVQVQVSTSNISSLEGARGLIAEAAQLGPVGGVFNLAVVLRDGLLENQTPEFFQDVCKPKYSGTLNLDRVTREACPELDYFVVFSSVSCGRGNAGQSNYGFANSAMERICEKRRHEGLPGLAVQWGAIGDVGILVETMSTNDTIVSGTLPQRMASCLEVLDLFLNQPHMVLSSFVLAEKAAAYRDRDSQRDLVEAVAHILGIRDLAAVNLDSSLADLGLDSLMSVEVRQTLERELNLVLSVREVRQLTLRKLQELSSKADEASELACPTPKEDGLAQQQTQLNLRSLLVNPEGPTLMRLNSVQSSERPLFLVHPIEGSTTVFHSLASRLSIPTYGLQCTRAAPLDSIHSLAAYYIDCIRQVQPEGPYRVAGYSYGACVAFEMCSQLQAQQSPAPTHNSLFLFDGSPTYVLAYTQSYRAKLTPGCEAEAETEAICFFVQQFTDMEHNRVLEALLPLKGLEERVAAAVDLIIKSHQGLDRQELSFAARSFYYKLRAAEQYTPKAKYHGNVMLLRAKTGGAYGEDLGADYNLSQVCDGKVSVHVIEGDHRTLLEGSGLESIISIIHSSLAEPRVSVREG
# PLCg1 ctr: counter-screen for PLC-beta3 inhibitors: inhibitors of human PLC-gamma1; inhibition, % at 12.3 µM; purified PLC-gamma1, fluorogenic substrate, fluorescence; shares compounds with PLCg1 inh; hit rate 3.1% among 3,300
# PLCb3 confirm: human PLC-beta3 inhibition, confirmation; shares compounds with PLCg1 inh; purified PLC-beta3, fluorogenic substrate fluorescence; inhibition, % at 12.3 µM; hit rate 1% among 3,300; AID 743261; in the data active means inhibition above about 11%
# A number is an active result; 0 = inactive; - = not tested or not shown. Compounds with a hit are over-represented: about 2.2% of the library has one in this group of screens. Unless noted, no stated cut-off is given here; in the data, active means inhibition above about 9.5%; inactive means the rest.
SMILES,H9c2 protect,PLCg1 inh,PLCb3 inh,FAS-TE inh,PLCg1 ctr,PLCb3 confirm
COc1cccc(-c2ncn(CCc3ccccc3OC)c2CC(C)C)c1,-,0,0,-,-,-
CCOc1ccc(Cl)cc1S(=O)(=O)N1CCN(c2ccc(C)c(C)c2)CC1,0,10,0,0,0,0
COc1ccc(C(=O)NCCNC(C)=O)cc1S(=O)(=O)NCc1ccc(Cl)cc1,0,0,0,0,-,-
CC1CCCC(C)N1C(=O)COC(=O)c1ccc(O)cc1 (stereo unspecified),0,20,0,0,0,0
COC(=O)C1=C(C)N(C)C(=NCc2cc(OC)c(OC)c(OC)c2)NC1c1ccc(Cl)cc1 (stereo unspecified),-,0,13.1,-,0,0
O=C(CN1C(=O)/C(=C/c2ccco2)SC1=S)Nc1ccc(C(=O)O)c(O)c1,0,58,0,0,40,0
CC(=O)Nc1ccc(S(=O)(=O)N/N=C/c2ccc(C)s2)cc1,0,0,12,0,0,0
N#Cc1ccc(Oc2ccc(-c3cnc4ccccc4n3)cc2)cc1C#N,0,0,0,0,-,-
CC(C)N1CC(C(=O)Nc2ccc(Cl)cc2Cl)CC1=O (stereo unspecified),0,0,0,0,-,-
C=C(C)[C@@H]1CC2=C(OC)C(CC=C(C)C)(CC=C(C)C)C(=O)C(C(=O)c3ccccc3)=C2O1,-,0,0,-,-,-
CC(C)C[C@H](NC1(C(=O)NCCc2c[nH]c3ccccc23)CCC1)C(=O)NCCCc1ccccc1,-,12.7,0,-,0,0
Cc1ccc(NC(=O)c2cnccn2)cc1C,0,11,0,0,0,0
O=C(Nc1ccc(Cl)cc1)c1cccc(NC2=NC3CS(=O)(=O)CC3S2)c1 (stereo unspecified),0,12.0,0,0,0,0
COc1ccccc1-c1cc(C(=O)Nc2ccc(F)cc2F)no1,0,12,0,0,0,0
O=[N+]([O-])c1cccnc1N1CCC(c2cc(-c3ccc(Cl)cc3Cl)n[nH]2)CC1,0,0,0,0,-,-
CCN(CC)S(=O)(=O)c1ccc(NCC2COc3ccccc3O2)c([N+](=O)[O-])c1 (stereo unspecified),0,12,0,0,0,0
COc1ccc(S(=O)(=O)NCC(c2ccco2)N2CCc3ccccc32)cc1 (stereo unspecified),0,10.7,0,0,0,0
CCOC(=O)COc1nc2ccc(Br)cc2c(-c2ccccc2)c1C(C)=O,0,9.8,0,0,0,0
Cc1c(-c2ccccc2)nc2ccccc2c1C(=O)NCc1cccs1,0,0,14.3,0,0,0
COc1ccc(S(=O)(=O)NCCCN2CCCC2=O)cc1OC,0,10.0,0,0,0,0
O=C(c1cccc(NS(=O)(=O)c2ccccc2)c1)N1CCCC1,0,0,0,0,-,-
COC(=O)c1cc2c(C)cc3ccc(C)cn3c-2c1C(=O)OC,0,0,0,0,-,-
Cn1c(SCC(=O)Nc2ccc(S(=O)(=O)Nc3nccs3)cc2)nc2sc3c(c2c1=O)CCCC3,-,0,0,-,-,-
Cc1ccc(S(=O)(=O)N2CCC(C(=O)NNC(=O)c3ccncc3)CC2)cc1,0,0,11.6,0,0,0
Cc1cccc(NC(=O)c2nc[nH]c2C(=O)Nc2ccccc2F)c1,0,0,0,0,-,-
SMILES,H9c2 protect,PLCg1 inh,PLCb3 inh,FAS-TE inh,PLCg1 ctr,PLCb3 confirm
CCCCCCCCCCCCCCCC[n+]1ccc(C(N)=O)cc1,0,0,0,0,-,-
CCOC(=O)Cc1nc(N2CCN(CCO)CC2)c2c(C)c(C(=O)OCC)sc2n1,-,0,0,-,-,-
CC(C)n1ncc(C(N)=O)c1N,0,9.8,0,0,0,0
CCc1nc2ccc(C(=O)NCCCN3CCCC3=O)cn2c1N(CCC(C)C)CCN(C)C,0,0,0,0,-,-
O=C1CCCC(O)=C1N=Nc1cccc(C(=O)O)c1,0,0,0,0,-,-
COC(=O)[C@]12C[C@H](CC(=O)NCc3ccc(OC)c(OC)c3)C(=O)N(Cc3ccco3)C1=C[C@H](C(C)(C)C)O[C@@H]2C,-,0,0,-,-,-
CCCC1CCC2(CC1)CCC2OC(=S)Nc1ccc(N(C)C)cc1 (stereo unspecified),-,0,0,-,-,-
CC(C)(C)c1ccc(/C=N/NC(=O)C[n+]2ccccc2)cc1,0,9.9,0,0,0,0
O=S(=O)(c1ccc(C(F)(F)F)cc1)N1CCCc2nc(-c3ccc(F)cc3)ccc21,-,0,0,-,-,-
O=C(NC1CCCCC1)C1c2ccccc2OCC(=O)N1Cc1ccccn1 (stereo unspecified),-,0,0,0,-,-

# Screens as filed in PubChem BioAssay.
